# Data reported in the supplement of paper PMC7411640.
# Counter-ions that a name gives are not always drawn.
# Tested on: MDA-MB-468
# Experiment: phospho-S6 immunofluorescence (DAPI-normalised), per-plate z-score; higher = higher phospho-S6 signal (less pathway suppression)
# Details: 24 h
# Protocol: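 GPCR-targeted compound library (MedChemExpress HY-L006) tested on MDA-MB-468 PTEN-null TNBC cells in 384-well plates at 0.1, 1 or 10 uM, combined with vehicle, GDC0941 450 nM or lapatinib 1 uM, for 24 h. Phospho-S6 (S240/244) immunofluorescence normalised to DAPI and expressed as a per-plate z-score; values are the mean of biological triplicates.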
SMILES,phospho-S6 immunofluorescence (z-score) (co-treatment: GDC0941 450 nM),phospho-S6 immunofluorescence (z-score) (co-treatment: lapatinib 1 uM),phospho-S6 immunofluorescence (z-score) (co-treatment: vehicle)
COc1ccccc1Oc1c(NS(=O)(=O)c2ccc(C(C)(C)C)cc2)nc(-c2ncccn2)nc1OCCO [Bosentan] (compound 10 µM),0.53,0.78,1.05
CC(C)(Cc1ccc2ccccc2c1)NC[C@@H](O)COc1cccc(Cl)c1C#N [NPS-2143 (hydrochloride)] (compound 10 µM),-6,-12.2,-9.7
Cc1c(C(=O)NN2CCCCC2)nn(-c2ccc(Cl)cc2Cl)c1-c1ccc(I)cc1 (compound 10 µM),-1.91,-1.68,-2.82
OC[C@H]1O[C@@H](n2cnc3c(N[C@@H]4CCc5ccccc54)ncnc32)[C@H](O)[C@@H]1O (compound 10 µM),1.19,0.89,1.18
O=C(Nc1ccc(Cl)cc1CN1C(=O)c2ccccc2C1=O)c1ccccc1O (compound 10 µM),-1.83,-0.3,-0.57
OC[C@@H](O)CN1CCN(c2ccccc2)CC1 [Levodropropizine] (compound 10 µM),-0.63,0.66,-0.68
C[C@@H](O)[C@@H]1NC(=O)[C@H](CCCCN)NC(=O)[C@@H](Cc2c[nH]c3ccccc23)NC(=O)[C@H](Cc2ccccc2)NC(=O)[C@@H](NC(=O)[C@H](N)Cc2ccccc2)CSSC[C@@H](C(=O)N[C@H](CO)[C@@H](C)O)NC1=O [Octreotide (acetate)] (compound 10 µM),0.59,1.9,-0.73
CC(C)(C(=O)O)c1ccc(C(O)CCCN2CCC(C(O)(c3ccccc3)c3ccccc3)CC2)cc1 (stereo not drawn) [Fexofenadine (hydrochloride)] (compound 10 µM),-0.31,-0.84,-0.42
O=c1cc(CN2CCOCC2)occ1OCCCCCSc1ccnc2cc(C(F)(F)F)ccc12 (compound 10 µM),-2.93,-3.04,-3.82
CSc1ccc2c(c1)N(CCC1CCCCN1C)c1ccccc1S2 (stereo not drawn) [Thioridazine (hydrochloride)] (compound 10 µM),-5.09,-8.27,-7.88
CCN(CC)Cc1ccc(C(=O)N(CCc2ccccc2OC)[C@@H]2CCNC2)cc1 (compound 10 µM),0.19,0.1,0.12
Cc1cccn2c(=O)c(-c3nnn[nH]3)cnc12 [Pemirolast (potassium)] (compound 10 µM),-0.3,-0.65,-1.33
CN(C)CCN(Cc1ccccc1)c1ccccn1 [Tripelennamine (hydrochloride)] (compound 10 µM),-0.07,-0.31,-0.41
CN(C)CCOC(c1ccccc1)c1ccccc1.Cn1c(=O)c2[nH]c(Cl)nc2n(C)c1=O [Dimenhydrinate] (compound 10 µM),-1.22,0.01,-0.02
C[C@@H](O[C@H]1OCCN(Cc2n[nH]c(=O)[nH]2)[C@H]1c1ccc(F)cc1)c1cc(C(F)(F)F)cc(C(F)(F)F)c1 [Aprepitant] (compound 10 µM),-1.22,-1.02,0.64
CC(N)(C(=O)O)c1ccc(C(=O)O)cc1 (racemic) (compound 10 µM),0.62,0,0.84
COc1ccccc1N1CCN(CC(O)COc2cccc3ccccc23)CC1 (stereo not drawn) [Naftopidil] (compound 10 µM),-0.13,-0.63,0.64
CC(=O)Nc1cccc2c1c(Sc1ccc(Cl)cc1)c(C)n2CC(=O)O (compound 10 µM),0.52,0.08,-0.17
C[C@](N)(Cc1ccc(O)c(O)c1)C(=O)O (compound 10 µM),-0.58,0.11,-0.1
CN1Cc2c(N)cccc2C(c2ccccc2)C1 (stereo not drawn) [Nomifensine (maleate)] (compound 10 µM),-0.09,-0.69,-0.17
NC[C@H](O)c1ccc(O)c(O)c1 [Norepinephrine (bitartrate monohydrate)] (compound 10 µM),0.52,1.81,0.17
CCC(=O)NCC[C@@H]1CCc2ccc3c(c21)CCO3 [Ramelteon] (compound 10 µM),-0.04,-0.4,0.21
O=C1CC2(CCCC2)CC(=O)N1CCCCN1CCN(c2ncccn2)CC1 [Buspirone (hydrochloride)] (compound 10 µM),0.3,0.17,0.69
CCN(CC)CCNC(=O)c1cc(Cl)c(N)cc1OC [Metoclopramide (hydrochloride hydrate)] (compound 10 µM),-0.35,0.77,0.05
O=C(Nc1ccc([N+](=O)[O-])cc1O)Nc1ccccc1Br (compound 10 µM),-1.44,0.89,-0.39
C(=C\c1ccccc1)/CN1CCN(C(c2ccccc2)c2ccccc2)CC1 [Cinnarizine] (compound 10 µM),0.86,0.22,1.3

SMILES,phospho-S6 immunofluorescence (z-score) (co-treatment: GDC0941 450 nM),phospho-S6 immunofluorescence (z-score) (co-treatment: lapatinib 1 uM),phospho-S6 immunofluorescence (z-score) (co-treatment: vehicle)
CCNC(=O)[C@@H]1CCCN1C(=O)[C@H](CCCNC(=N)N)NC(=O)[C@H](CC(C)C)NC(=O)[C@@H](COC(C)(C)C)NC(=O)[C@H](Cc1ccc(O)cc1)NC(=O)[C@H](CO)NC(=O)[C@H](Cc1c[nH]c2ccccc12)NC(=O)[C@H](Cc1cnc[nH]1)NC(=O)[C@@H]1CCC(=O)N1 [Buserelin (Acetate)] (compound 10 µM),0.78,0.63,0.53
CCOC(=O)N1CCC(=C2c3ccc(Cl)cc3CCc3cccnc32)CC1 [Loratadine] (compound 10 µM),-1.77,-0.82,-1.25
COc1ccccc1OCCNCC(O)COc1cccc2[nH]c3ccccc3c12 (stereo not drawn) [Carvedilol] (compound 10 µM),-4.07,-4.63,-3.59
c1cnc(NCc2ccc(CNc3ncccn3)cc2)nc1 (compound 10 µM),-0.12,-0.26,-0.11
CC(C)N(CC[C@H](c1ccccc1)c1cc(CO)ccc1O)C(C)C [(R)-5-Hydroxymethyl Tolterodine] (compound 10 µM),0.35,0.44,0.11
O=C(CN1C(=O)C2(CCCC2)NC[C@H]1c1cc(F)cc(F)c1)Nc1ccc2c(c1)C[C@@]1(C2)C(=O)Nc2ncccc21 [MK-3207 (Hydrochloride)] (compound 10 µM),-0.51,-0.06,-0.48
CN1CCN(C2=Nc3ccccc3Oc3ccc(Cl)cc32)CC1 [Loxapine (succinate)] (compound 10 µM),0.7,1.22,-1.15
O=c1ccn([C@@H]2O[C@H](COP(=O)(O)OP(=O)(O)OP(=O)(O)OP(=O)(O)OC[C@H]3O[C@@H](n4ccc(=O)[nH]c4=O)[C@H](O)[C@@H]3O)[C@@H](O)[C@H]2O)c(=O)[nH]1 [Diquafosol (tetrasodium)] (compound 10 µM),0.01,0.71,-0.38
O=C(O)COCCN1CCN(C(c2ccccc2)c2ccc(Cl)cc2)CC1 (stereo not drawn) [Cetirizine (dihydrochloride)] (compound 10 µM),-0.15,0.74,0.52
N=C(N)NCCCCN [Agmatine (sulfate)] (compound 10 µM),0.88,-0.16,0.73
CCC/N=C1\S/C(=C\c2ccc(OC[C@H](O)CO)c(Cl)c2)C(=O)N1c1ccccc1C [Ponesimod] (compound 10 µM),-0.8,0.52,1.07
CN(C)CC/C=C1/c2ccccc2COc2ccc(CC(=O)O)cc21 [Olopatadine (hydrochloride)] (compound 10 µM),0.01,0.08,-0.35
CC(C)NCC(O)COc1cccc2ccccc12 (stereo not drawn) [Propranolol (hydrochloride)] (compound 10 µM),0.53,0.73,0.21
CCCCC1=NC2(CCCC2)C(=O)N1Cc1ccc(-c2ccccc2-c2nnn[nH]2)cc1 [Irbesartan] (compound 10 µM),0.03,0.13,0.09
COCCCN1CCC(NC(=O)c2cc(Cl)c(N)c3c2OCC3)CC1 [Prucalopride] (compound 10 µM),0.54,0,0.17
COc1ccc(CC(C)NCC(O)c2ccc(O)c(NC=O)c2)cc1 (stereo not drawn) [Formoterol (Fumarate)] (compound 10 µM),1.08,0.77,0.16
COc1ccc(N2CCOCC2)c2sc(NC(=O)N3CCC(C)(O)CC3)nc12 [Tozadenant] (compound 10 µM),0.02,0.77,0.82
C[C@H](Nc1cc(NS(=O)(=O)N2CCC2)nc(SCc2cccc(F)c2F)n1)[C@@H](O)CO (compound 10 µM),-1.17,-0.3,-0.77
Nc1ncnc2c1ncn2C1CCCO1 (stereo not drawn) (compound 10 µM),0.45,-0.67,-0.21
Cc1cc2c(s1)Nc1ccccc1N=C2N1CCN(C)CC1 [Olanzapine] (compound 10 µM),0.77,0.3,0.35
CN(C)CCCN1c2ccccc2Sc2ccc(Cl)cc21 [Chlorpromazine (hydrochloride)] (compound 10 µM),0.58,-1.09,3.4
CN(C)CCOC(C)(c1ccccc1)c1ccc(Cl)cc1 (stereo not drawn) [Chlorphenoxamine] (compound 10 µM),-4.26,-7.36,-4.5
Cc1cc2c(cc1Cl)N(C(=O)Nc1ccc(Oc3cccnc3C)nc1)CC2 (compound 10 µM),-3.98,-5.09,-1.44
CC(=O)Oc1cc2c(s1)CCN(C(C(=O)C1CC1)c1ccccc1F)C2 (stereo not drawn) [Prasugrel] (compound 10 µM),-1.29,1.92,-0.48
c1ccc(CN(CC2=NCCN2)c2ccccc2)cc1 [Antazoline (hydrochloride)] (compound 10 µM),0.27,0.23,1.23
